Screen size: about 39,000 compounds; about 3,300 (8.5%) were called active. For the sample, actives were picked, then their nearest neighbours and some compounds at random.

The test system of the experiment is HepG2. Kind of experiment: cytotoxicity call (relative viability < 0.9). The note with it: 10 µM.
In the case of `Cc1ccc(S(=O)(=O)Nc2cccc3c2O[C@@H](CN(C)S(=O)(=O)c2ccccc2)[C@H](C)CN([C@@H](C)CO)C3=O)cc1`, the cytotoxicity call is “inactive”.

`CONC(=O)Nc1ccc(-c2sc3c(c2CN(C)Cc2ccccc2)c(=O)n(-c2ccccc2)c(=O)n3Cc2c(F)cccc2F)cc1`: the cytotoxicity call was “inactive”.

As for `COc1ccc(S(=O)(=O)Nc2ccc3c(c2)C(=O)N([C@@H](C)CO)C[C@@H](C)[C@H](CN(C)S(=O)(=O)c2ccccc2)O3)cc1`, the cytotoxicity call is “inactive”.

For `C[C@@H]1CCCCO[C@@H](CN(C)S(=O)(=O)c2ccc(Cl)cc2)[C@@H](C)CN([C@H](C)CO)C(=O)c2cc(NC(=O)Cc3ccccc3)ccc2O1`, the cytotoxicity call was “inactive”.

In the case of `Cc1noc(C)c1S(=O)(=O)Nc1ccc2c(c1)C(=O)N([C@H](C)CO)C[C@@H](C)[C@H](CN(C)CC1CC1)O2`, the cytotoxicity call was “inactive”.

Consider `COc1ccc(CN(C)C[C@@H]2Oc3c(NC(=O)c4ccc(-c5nccs5)cc4)cccc3C(=O)N([C@H](C)CO)C[C@H]2C)cc1`, for which the cytotoxicity call is “active”.

On to `O=c1c2ccccc2oc2ccc(O)cc12`, for which the cytotoxicity call was “inactive”.

For the compound `Cc1noc(C)c1NC(=O)N[C@@H]1C=C[C@H](CC(=O)N2CCN(C)CC2)O[C@H]1CO`, the cytotoxicity call is “inactive”.

As to `O=C(/C=C/c1ccc(O)c(O)c1)O[C@@H]1C[C@](O)(C(=O)O)C[C@@H](OC(=O)/C=C/c2ccc(O)c(O)c2)[C@H]1O`, the cytotoxicity call was “inactive”.

For `Cc1[nH]c(=O)[nH]c(=O)c1S(=O)(=O)N1CCC[C@H](C(=O)NCc2ccc3c(c2)OCO3)C1`, the cytotoxicity call is “inactive”.

For `C=C(C)C1=NC(C)(C)C[C@H](C)O1`, the cytotoxicity call is “inactive”.

As to `C[C@@H]1CN([C@H](C)CO)C(=O)c2cc(NS(=O)(=O)c3cn(C)cn3)ccc2O[C@H]1CN(C)Cc1ccncc1`, the cytotoxicity call is “inactive”.

As for `Cc1noc(C)c1S(=O)(=O)N(C)C[C@@H]1Oc2ccc(NC(=O)Cn3cnnn3)cc2CC(=O)N([C@@H](C)CO)C[C@@H]1C`, the cytotoxicity call was “inactive”.

In the case of `NCCC[C@H](NC(=O)[C@@H]1CCCN1C(=O)[C@@H]1CSSC[C@H](N)C(=O)N[C@@H](Cc2ccc(O)cc2)C(=O)N[C@@H](Cc2ccccc2)C(=O)N[C@@H](CCC(N)=O)C(=O)N[C@@H](CC(N)=O)C(=O)N1)C(=O)NCC(N)=O`, the cytotoxicity call was “active”.

As for `CN1CCN(Cc2ccc(NC(=O)Nc3ccc(Oc4cc(NC(=O)C5CC5)ncn4)cc3)cc2C(F)(F)F)CC1`, the cytotoxicity call was “active”.

As for `N#CC1(N[C@@H](Cc2ccccc2)c2ccccc2)CCCCCC1`, the cytotoxicity call was “inactive”.

Turning to `C[C@H](CO)N1C[C@H](C)[C@H](CN(C)Cc2ccncc2)Oc2ccc(NC(=O)Nc3ccc(C(F)(F)F)cc3)cc2CC1=O`, the cytotoxicity call was “active”.

As for `C[C@@H]1CN([C@@H](C)CO)C(=O)c2cc(NC(=O)Cc3cn(C)c4ccccc34)ccc2O[C@@H]1CN(C)Cc1ccc(Oc2ccccc2)cc1`, the cytotoxicity call is “inactive”.

Regarding `N[C@@H](C(=O)O)c1ccc(C(=O)O)c(O)c1`, the cytotoxicity call is “inactive”.

`C[C@H]1CN([C@@H](C)CO)S(=O)(=O)c2ccc(C#CCC3CCCC3)cc2O[C@@H]1CN(C)C(=O)CN(C)C`: the cytotoxicity call is “inactive”.

For `C[C@H]1CN([C@@H](C)CO)C(=O)c2cc(NS(=O)(=O)c3ccc(Cl)cc3)ccc2O[C@@H]1CN(C)S(C)(=O)=O`, the cytotoxicity call was “inactive”.

Regarding `C[C@@H]1CCCCO[C@H](CN(C)S(=O)(=O)c2ccc(Cl)cc2)[C@H](C)CN([C@@H](C)CO)C(=O)c2cc(NC(=O)Nc3ccc(F)cc3)ccc2O1`, the cytotoxicity call was “inactive”.

For the compound `COc1ccc(NC(=O)N(C)C[C@@H]2OCCCC[C@H](C)Oc3ccc(NC(=O)c4ccccc4)cc3C(=O)N([C@H](C)CO)C[C@H]2C)cc1`, the cytotoxicity call is “inactive”.

On to `C[C@H]1CN([C@@H](C)CO)S(=O)(=O)c2ccc(C#Cc3ccncc3)cc2O[C@H]1CN(C)C(=O)c1ccncc1`, for which the cytotoxicity call was “active”.

Turning to `CC(C)NC(=O)N(C)C[C@@H]1OCCCC[C@H](C)Oc2ccc(NS(C)(=O)=O)cc2C(=O)N([C@H](C)CO)C[C@@H]1C`, the cytotoxicity call is “inactive”.

Turning to `Cc1noc(C)c1S(=O)(=O)Nc1ccc2c(c1)C(=O)N([C@H](C)CO)C[C@H](C)[C@@H](CN(C)C(=O)Nc1ccccc1)O2`, the cytotoxicity call was “inactive”.

On to `COc1ccc(-c2cnc3c(c2)C(=O)N([C@@H](C)CO)C[C@@H](C)[C@H](CN(C)C(=O)Cc2ccccn2)O3)cc1`, for which the cytotoxicity call is “inactive”.

As for `C[C@@H]1CN([C@@H](C)CO)C(=O)Cc2cc(NC(=O)c3ccncc3)ccc2O[C@@H]1CN(C)S(=O)(=O)c1cccs1`, the cytotoxicity call was “active”.

As to `C[C@@H]1CN([C@H](C)CO)C(=O)c2cccc(NC(=O)CCCCCC(=O)Nc3ccccc3N)c2O[C@@H]1CN(C)Cc1ccc(-c2ccccc2)cc1`, the cytotoxicity call is “active”.

`Cc1ccc(S(=O)(=O)N(C)C[C@H]2Oc3ccc(NC(=O)Nc4ccc(C(F)(F)F)cc4)cc3C(=O)N([C@H](C)CO)C[C@H]2C)cc1`: the cytotoxicity call is “active”.

Regarding `C[C@@H]1CN([C@@H](C)CO)C(=O)c2cc(NS(=O)(=O)c3ccc(F)cc3)ccc2O[C@@H](C)CCCCO[C@@H]1CN(C)CC1CCCCC1`, the cytotoxicity call is “inactive”.

Turning to `CO[C@@H]1CN(C)C(=O)c2ccc(NS(C)(=O)=O)cc2OC[C@H](C)N(C(=O)C2CCCCC2)C[C@H]1C`, the cytotoxicity call was “inactive”.

Take `Nc1ncnc2c1ncn2C1OC(COP(=O)(O)O)C(O)C1O` (stereo unspecified): the cytotoxicity call is “inactive”.

`S=c1[nH]c2ccccc2s1`: the cytotoxicity call was “inactive”.

For `C[C@@H]1CN([C@@H](C)CO)C(=O)c2cc(NS(=O)(=O)c3ccccc3)ccc2O[C@@H](C)CCCCO[C@@H]1CN(C)C(=O)Nc1ccc(C(F)(F)F)cc1`, the cytotoxicity call was “inactive”.

Turning to `COc1cccc(S(=O)(=O)N(C)C[C@@H]2Oc3cc(C4=CCCC4)ccc3S(=O)(=O)N([C@H](C)CO)C[C@@H]2C)c1`, the cytotoxicity call was “inactive”.

In the case of `CC(C)(C)NC(=O)[C@@H]1CN(Cc2cccnc2)CCN1C[C@@H](O)C[C@@H](Cc1ccccc1)C(=O)N[C@H]1c2ccccc2C[C@H]1O`, the cytotoxicity call was “inactive”.

As to `C[C@@H]1CN([C@@H](C)CO)C(=O)c2cc(NS(=O)(=O)c3ccc(Cl)cc3)ccc2O[C@@H](C)CCCCO[C@@H]1CN(C)C(=O)Nc1ccc(F)cc1`, the cytotoxicity call is “inactive”.

Turning to `COc1ccc([C@H]2CC=CC[C@H](C)Oc3ccccc3C(=O)N(C)[C@@H](Cc3ccccc3)C(=O)N2)c(OC)c1`, the cytotoxicity call was “inactive”.

Consider `C[C@H]1CN([C@@H](C)CO)C(=O)c2cc(NC(=O)CCCN(C)C)ccc2O[C@@H]1CN(C)Cc1ccc(Oc2ccccc2)cc1`, for which the cytotoxicity call is “active”.

Take `C[C@@H]1CN([C@H](C)CO)C(=O)c2cccc(NS(=O)(=O)c3ccc(Cl)cc3)c2O[C@@H]1CN(C)Cc1ccc(C(=O)Nc2ccccc2N)cc1`: the cytotoxicity call is “inactive”.

`C[C@H](O)C#Cc1ccc2c(c1)O[C@@H](CN(C)C(=O)CN(C)C)[C@H](C)CN([C@H](C)CO)S2(=O)=O`: the cytotoxicity call was “inactive”.

For the compound `COCC#Cc1ccc2c(c1)O[C@H](CN(C)C(=O)c1ccccc1F)[C@@H](C)CN([C@H](C)CO)S2(=O)=O`, the cytotoxicity call is “inactive”.

Turning to `COc1ccc(S(=O)(=O)Nc2ccc3c(c2)C(=O)N([C@@H](C)CO)C[C@@H](C)[C@@H](CN(C)C(=O)Nc2ccc4c(c2)OCO4)OCCCC[C@@H](C)O3)cc1`, the cytotoxicity call was “active”.

With `CC12C=CC(=O)C=C1CCC1C2C(O)CC2(C)C1CCC2(O)C(=O)COC(=O)CCC(=O)O` (stereo unspecified), the cytotoxicity call is “inactive”.

For the compound `CC(C)NC(=O)Nc1ccc2c(c1)C(=O)N([C@H](C)CO)C[C@H](C)[C@@H](CN(C)S(=O)(=O)c1cn(C)cn1)OCCCC[C@H](C)O2`, the cytotoxicity call was “inactive”.

Consider `C[C@H]1CN([C@@H](C)CO)C(=O)c2cc(NS(=O)(=O)c3ccccc3)ccc2O[C@@H]1CN(C)Cc1ccc(Oc2ccccc2)cc1`, for which the cytotoxicity call is “inactive”.

These data come from the antibiotic and cytotoxicity screens of Wong et al. (2023).
